# In PubChem BioAssay (NCATS):
# Results filed as inconclusive are left out. Where a call stands in place of a potency, no number is given. A number with no mark means an inactive call. Calls of active or inactive are those of the source. Calls come from the whole dose curve; as a rule, active = well fitted curve in the direction sought with a large enough effect; inconclusive = small, poorly fitted or top-dose-only effect, or another doubt; inactive = no such curve, though single readings can be large; an effect the other way counts as inactive or inconclusive.
# Experiments:
# [1] = test system: MCC-13; experiment: qHTS assay to identify novel small-molecules to repurpose for Merkel cell carcinoma treatment (AID 1296009); details: MCC and control cell lines, CellTiter-Glo viability, 72 h; series mostly up to 46 µM; note: nearly all actives have a fitted effect of over 60% in size
# Method in brief: (§1)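 After compound transfer in DMSO, plates were kept 72 hr at 37 degree celsius. Luminescent ATP signal from CellTiter-Glo served as viability measure, normalized against DMSO and no-cell controls.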
# [2] = test system: MKL-1; experiment: as above; details: MCC and control cell lines, CellTiter-Glo viability, 72 h; series mostly up to 46 µM
# Method in brief: as §1
# [3] = test system: MKL-2; experiment: as above; details: MCC and control cell lines, CellTiter-Glo viability, 72 h; series mostly up to 46 µM
# Method in brief: as §1
# [4] = test system: UISO; experiment: as above; details: MCC and control cell lines, CellTiter-Glo viability, 72 h; series mostly up to 46 µM
# Method in brief: as §1
# [5] = test system: WaGa; experiment: as above; details: MCC and control cell lines, CellTiter-Glo viability, 72 h; series mostly up to 46 µM
# Method in brief: as §1
# [6] = test system: C33A; experiment: Primary qHTS to identify gynecologic anti-cancer compounds using libraries of approved drugs and bioactive compounds (AID 1345084); details: Gynecologic cancer cell panel viability, ATPlite luminescence, 48 h; series mostly up to 57.5 µM; note: nearly all actives have a fitted effect of over 55% in size
# Method in brief: (§2)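 Five-point cytotoxicity, 48 h drug exposure at 37 C, 5% CO2, on cells seeded 16 h beforehand. ATP content read by ATPlite luminescence.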
# [7] = test system: CAOV3; experiment: as above; details: Gynecologic cancer cell panel viability, ATPlite luminescence, 48 h; series mostly up to 57.5 µM
# Method in brief: as §2
# [8] = test system: CASKI; experiment: as above; details: Gynecologic cancer cell panel viability, ATPlite luminescence, 48 h; series mostly up to 57.5 µM
# Method in brief: as §2
# [9] = test system: Es-2; experiment: as above; details: Gynecologic cancer cell panel viability, ATPlite luminescence, 48 h; series mostly up to 57.5 µM
# Method in brief: as §2
# [10] = test system: HeLa; experiment: as above; details: Gynecologic cancer cell panel viability, ATPlite luminescence, 48 h; series mostly up to 57.5 µM
# Method in brief: as §2
# [11] = test system: Hek293T; experiment: as above; details: Gynecologic cancer cell panel viability, ATPlite luminescence, 48 h, control line for the selectivity index; series mostly up to 57.5 µM
# Method in brief: as §2
# [12] = test system: JEG-3; experiment: as above; details: Gynecologic cancer cell panel viability, ATPlite luminescence, 48 h; series mostly up to 57.5 µM
# Method in brief: as §2
# [13] = test system: OV90; experiment: as above; details: Gynecologic cancer cell panel viability, ATPlite luminescence, 48 h; series mostly up to 57.5 µM
# Method in brief: as §2
# [14] = test system: MCC-26; experiment: qHTS assay to identify novel small-molecules to repurpose for Merkel cell carcinoma treatment (AID 1296009); details: MCC and control cell lines, CellTiter-Glo viability, 72 h; series mostly up to 46 µM; note: nearly all actives have a fitted effect of over 60% in size
# Method in brief: as §1
# [15] = test system: NIH3T3; experiment: as above; details: MCC and control cell lines, CellTiter-Glo viability, 72 h; at 44.8 µM (top of the series) unless noted
# Method in brief: as §1
# Potency is the fitted concentration of half-maximal effect.
smiles,measurement,setting,value
O=C1OC(c2ccc(O)cc2)(c2ccc(O)cc2)c2ccccc21,Potency,[1],inactive
same,Potency,[2],inactive
same,Potency,[3],inactive
same,Potency,[4],inactive
same,Potency,[5],inactive
same,Potency,[6],inactive
same,Potency,[7],inactive
same,Potency,[8],inactive
same,Potency,[9],inactive
same,Potency,[10],inactive
same,Potency,[11],inactive
same,Potency,[12],inactive
same,Potency,[13],28.2 µM (active)
COc1cccc(OC)c1C(=O)N[C@@H]1C(=O)N2[C@@H]1SC(C)(C)[C@@H]2C(=O)O,Potency,[6],inactive
same,Potency,[7],inactive
same,Potency,[8],inactive
same,Potency,[9],inactive
same,Potency,[10],inactive
same,Potency,[11],inactive
same,Potency,[12],inactive
same,Potency,[13],inactive
C#C[C@]1(O)CC[C@H]2[C@@H]3CCC4=CC(=O)CC[C@@H]4[C@H]3CC[C@@]21C,Potency,[1],inactive
same,Potency,[14],inactive
same,Potency,[2],inactive
same,Potency,[3],inactive
same,Potency,[4],inactive
same,Potency,[5],inactive
same,Potency,[6],inactive
same,Potency,[8],inactive
same,Potency,[9],inactive
same,Potency,[10],3.55 µM (active)
same,Potency,[11],inactive
same,Potency,[12],inactive
CN1C(CCl)Nc2cc(Cl)c(S(N)(=O)=O)cc2S1(=O)=O (stereo unspecified),Potency,[6],inactive
same,Potency,[7],inactive
same,Potency,[8],inactive
same,Potency,[9],inactive
same,Potency,[10],inactive
same,Potency,[11],inactive
same,Potency,[12],inactive
same,Potency,[13],inactive
CCCCCCCCCCCCCCCCOP(=O)([O-])OCC[N+](C)(C)C,Potency,[1],inactive
same,Potency,[14],inactive
same,Potency,[6],inactive
same,Potency,[8],inactive
same,Potency,[9],inactive
same,Potency,[11],inactive
same,Potency,[12],inactive
same,Potency,[13],25.1 µM (active)
CC(O)C(=O)O (stereo unspecified),Potency,[6],inactive
same,Potency,[7],inactive
same,Potency,[8],inactive
same,Potency,[9],inactive
same,Potency,[10],inactive
same,Potency,[11],inactive
same,Potency,[12],inactive
same,Potency,[13],inactive
CCN(CC)C(=O)N1CCN(C)CC1,Potency,[1],inactive
same,Potency,[14],inactive
same,Potency,[2],inactive
same,Potency,[3],inactive
same,Potency,[4],inactive
same,Potency,[5],inactive
same,Potency,[6],inactive
same,Potency,[7],inactive
same,Potency,[8],inactive
same,Potency,[9],inactive
same,Potency,[10],inactive
same,Potency,[11],inactive
same,Potency,[12],inactive
same,Potency,[13],inactive
C[C@]12CC[C@@H]3c4ccc(O)cc4CC[C@H]3[C@@H]1C[C@@H](O)[C@@H]2O,Potency,[6],inactive
same,Potency,[7],inactive
same,Potency,[8],inactive
same,Potency,[9],inactive
same,Potency,[10],31.6 µM (active)
same,Potency,[11],inactive
same,Potency,[12],inactive
same,Potency,[13],inactive
NC(=O)c1cc[n+](CC2=C(C(=O)[O-])N3C(=O)[C@@H](NC(=O)Cc4cccs4)[C@H]3SC2)cc1,Potency,[1],inactive
same,Potency,[14],inactive
same,Potency,[2],inactive
same,Potency,[3],inactive
same,outcome,[15],inactive
same,Potency,[4],inactive
same,Potency,[5],inactive
same,Potency,[6],inactive
same,Potency,[7],inactive
same,Potency,[8],inactive
same,Potency,[9],inactive
same,Potency,[10],inactive
same,Potency,[11],inactive
same,Potency,[12],inactive
same,Potency,[13],inactive
NC(=O)CC[C@@H]1NC(=O)[C@H](Cc2ccccc2)NC(=O)[C@H](Cc2ccc(O)cc2)NC(=O)CCSSC[C@@H](C(=O)N2CCC[C@H]2C(=O)N[C@@H](CCCN=C(N)N)C(=O)NCC(N)=O)NC(=O)[C@H](CC(N)=O)NC1=O,Potency,[1],inactive
same,Potency,[2],inactive
same,Potency,[3],inactive
same,outcome,[15],inactive
same,Potency,[4],inactive
same,Potency,[5],inactive
same,Potency,[6],inactive
same,Potency,[7],inactive
same,Potency,[8],inactive
same,Potency,[9],inactive
same,Potency,[10],inactive
same,Potency,[11],inactive
same,Potency,[12],inactive
same,Potency,[13],inactive
Nc1ccc(/C=C/c2ccc(N)cc2S(=O)(=O)O)c(S(=O)(=O)O)c1,"activity change, negative = cytotoxicity",[6],-2.85% [at 0.462 µM]
same,"activity change, negative = cytotoxicity",[7],-5.63% [at 0.462 µM]
same,"activity change, negative = cytotoxicity",[8],-23.3% [at 0.462 µM]
same,"activity change, negative = cytotoxicity",[9],1.34% [at 0.462 µM]
same,"activity change, negative = cytotoxicity",[10],9.69% [at 0.462 µM]
same,"activity change, negative = cytotoxicity",[11],4.03% [at 0.462 µM]
same,"activity change, negative = cytotoxicity",[12],-1.28% [at 0.462 µM]
same,"activity change, negative = cytotoxicity",[13],2.33% [at 0.462 µM]
c1ccc(-c2ccc(C(c3ccccc3)n3ccnc3)cc2)cc1 (stereo unspecified),Potency,[1],inactive
same,Potency,[6],inactive
same,Potency,[7],inactive
same,Potency,[8],inactive
same,Potency,[9],inactive
same,Potency,[10],inactive
same,Potency,[12],inactive
same,Potency,[13],inactive
C[n+]1c2cc(N)ccc2cc2ccc(N)cc21 (tested in a mixture with another compound),Potency,[1],11.9 µM (active)
same,Potency,[2],2.99 µM (active)
same,Potency,[3],0.75 µM (active)
same,Potency,[4],2.99 µM (active)
same,Potency,[5],1.5 µM (active)
same,Potency,[9],15.8 µM (active)
same,Potency,[10],8.91 µM (active)
same,Potency,[11],10 µM (active)
CC(CCc1ccccc1)NCC(O)c1ccc(O)c(C(N)=O)c1 (stereo unspecified),Potency,[6],inactive
same,Potency,[7],inactive
same,Potency,[8],inactive
same,Potency,[9],inactive
same,Potency,[10],inactive
same,Potency,[11],inactive
same,Potency,[12],inactive
same,Potency,[13],inactive
CCN(CC)CCNC(=O)COc1ccc(Cl)cc1,Potency,[6],inactive
same,Potency,[7],inactive
same,Potency,[8],inactive
same,Potency,[9],inactive
same,Potency,[10],inactive
same,Potency,[11],inactive
same,Potency,[12],inactive
same,Potency,[13],inactive
C[C@H]1[C@H](NC(=O)/C(=N/OC(C)(C)C(=O)O)c2csc(N)n2)C(=O)N1S(=O)(=O)O (stereo in doubt),Potency,[1],inactive
same,Potency,[2],inactive
same,Potency,[3],inactive
same,Potency,[4],inactive
same,Potency,[5],inactive
same,Potency,[6],inactive
same,Potency,[7],inactive
same,Potency,[8],inactive
same,Potency,[9],inactive
same,Potency,[10],inactive
same,Potency,[11],inactive
same,Potency,[12],inactive
same,Potency,[13],inactive
CCCCc1nc(Cl)c(CO)n1Cc1ccc(-c2ccccc2-c2nn[nH]n2)cc1,Potency,[6],inactive
same,Potency,[8],inactive
same,Potency,[9],inactive
same,Potency,[10],inactive
same,Potency,[11],inactive
same,Potency,[12],inactive
same,Potency,[13],inactive
O=C(O)CCCCC(=O)O,Potency,[6],inactive
same,Potency,[8],inactive
same,Potency,[9],inactive
same,Potency,[10],inactive
same,Potency,[11],inactive
same,Potency,[12],inactive
same,Potency,[13],inactive
Oc1c(Cl)cc(Cl)cc1Sc1cc(Cl)cc(Cl)c1O,Potency,[6],inactive
same,Potency,[8],inactive
same,Potency,[9],inactive
same,Potency,[10],inactive
same,Potency,[11],inactive
same,Potency,[12],inactive
same,Potency,[13],inactive
CC(C)NC[C@@H](O)COc1cccc2ccccc12,Potency,[6],inactive
same,Potency,[7],inactive
same,Potency,[9],inactive
same,Potency,[10],inactive
same,Potency,[11],inactive
same,Potency,[12],inactive
same,Potency,[13],inactive
OC[C@@H](O)[C@@H](O[C@@H]1O[C@H](CO)[C@H](O)[C@H](O)[C@H]1O)[C@H](O)[C@@H](O)CO,Potency,[1],inactive
same,Potency,[14],inactive
same,Potency,[2],inactive
same,Potency,[3],inactive
same,Potency,[4],inactive
same,Potency,[5],inactive
same,Potency,[6],inactive
same,Potency,[7],inactive
same,Potency,[8],inactive
same,Potency,[9],inactive
same,Potency,[10],inactive
same,Potency,[11],inactive
same,Potency,[12],inactive
same,Potency,[13],inactive
CC(C)(Oc1ccc(Cl)cc1)C(=O)O,Potency,[1],inactive
same,Potency,[2],inactive
same,Potency,[3],inactive
same,Potency,[4],inactive
same,Potency,[5],inactive
same,Potency,[6],inactive
same,Potency,[7],inactive
same,Potency,[8],inactive
same,Potency,[9],inactive
same,Potency,[10],inactive
same,Potency,[11],inactive
same,Potency,[12],inactive
same,Potency,[13],inactive
